# Sampled rows, rich in hits. Any-hit rate of the full collection: about 2.3%.
# Bim-Mcl-1 = inhibitors of Bim peptide binding to Mcl-1, primary screen, biochemical, bead-based flow cytometry, multiplex; Bim peptide-Mcl-1 binding; inhibition, % at 10 µM; 0.1% of 190,000 active; in the data active means inhibition above about 40%;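 further: 0% = no compound tracer wells and 100% = peptide blocker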
# BCLXL inh = inhibitors of human Bcl-xL, primary screen, biochemical, fluorescence polarization, HTS; GST-Bcl-xL / FITC-Bim BH3 peptide fluorescence polarization; Bcl-2-like protein 1 (Homo sapiens), Q07817; inhibition, % at 10.9 µM; 0.7% of 320,000 active; AID 2129, 2009;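 active means inhibition above the mean of all tested compounds plus 3 SD, cutoff set per campaign, cut at about 30% in these data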;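 further: 0% = DMSO wells and 100% = unlabeled Bim-BH3 peptide competitor; inhibitors lower millipolarization by displacing the labeled peptide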
# Target sequence (Q07817 whole entry, looked up): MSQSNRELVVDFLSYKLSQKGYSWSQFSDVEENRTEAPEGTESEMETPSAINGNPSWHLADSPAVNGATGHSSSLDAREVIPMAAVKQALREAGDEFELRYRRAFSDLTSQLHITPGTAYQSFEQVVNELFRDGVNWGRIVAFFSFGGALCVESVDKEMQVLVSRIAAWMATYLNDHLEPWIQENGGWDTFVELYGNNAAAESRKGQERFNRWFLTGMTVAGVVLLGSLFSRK
# GLD-1 RNA inh = GLD-1/TGE RNA complex disruptors, primary screen, biochemical, fluorescence polarization. Female germline-specific tumor suppressor gld-1 (Caenorhabditis elegans), Q17339. AID 2280, 2010. 0.44% of 320,000 active. inhibition, % at 5.96 µM. purified GLD-1 + fluorescein TGE RNA;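 active means percent inhibition above a per-plate cutoff, the plate mean of test compounds plus 3 SD, cut at about 30% in these data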;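 further: 0% = DMSO wells with GLD-1 and probe and 100% = wells lacking GLD-1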
# MCL1-BIM inh = inhibitors of MCL1 binding to BIM-BH3, primary screen, biochemical, fluorescence polarization | 0.68% of 320,000 active | inhibition, % at 10.9 µM | GST-MCL1 / FITC-Bim-BH3 fluorescence polarization | Induced myeloid leukemia cell differentiation protein Mcl-1 (Homo sapiens), Q07820;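 active means inhibition above the mean inhibition of all tested compounds plus 3 SD, set per campaign, cut at about 40% in these data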;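 further: 0% = DMSO wells and 100% = unlabeled Bim-BH3 peptide control; higher means more loss of mP so more displacement of Bim peptide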
# Mcl1-Noxa inh = Mcl-1/Noxa binding inhibitors, primary screen, biochemical, TR-FRET, 1536-well | Induced myeloid leukemia cell differentiation protein Mcl-1 (Homo sapiens), Q07820 | TR-FRET Mcl-1/Noxa peptide binding, 2 h | inhibition, % at 21.7 µM | 1.5% of 220,000 active;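 active means compounds that cut the protein-peptide binding signal by more than 50% relative to plate controls in a single-dose test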;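 further: His-tagged Mcl-1 with rhodamine Noxa BH3 peptide and terbium anti-His antibody; 0% = Mcl-1 plus Noxa peptide wells and 100% = peptide-only wells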
# Mcl1-Bid inh = Mcl-1/Bid binding inhibitors, primary screen, biochemical, TR-FRET, 1536-well | Induced myeloid leukemia cell differentiation protein Mcl-1 (Homo sapiens), Q07820 | TR-FRET Mcl-1/Bid-Dy647 peptide binding | 0.97% of 220,000 active | AID 1021, 2008 | inhibition, % at 21.7 µM;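 active means compounds that cut the binding signal by more than half at the single screening dose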;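 further: His-tagged Mcl-1 with europium anti-His antibody binding Bid BH3 peptide; 0% = Mcl-1 plus peptide wells and 100% = peptide-only wells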
# Active calls of the source: *; . = no result given.
SMILES,Bim-Mcl-1,BCLXL inh,GLD-1 RNA inh,MCL1-BIM inh,Mcl1-Noxa inh,Mcl1-Bid inh
CCC(C)c1ccccc1NC(=O)C(C)NCCN(C)C (stereo unspecified),.,-3,1,-5,23,60*
COc1cc2c(C(=O)Nc3ccccc3F)cn(C)c(=O)c2cc1OC,.,2,2,-2,.,.
CCOC(=O)Cc1csc(-n2sc3ccccc3c2=O)n1,-5,-4,-1,6,68*,-43
O=c1[nH][nH]c2c(N=Cc3ccccc3O)ccc(F)c12,.,.,.,.,95*,-157
CC(=O)Nc1ccc(NC(=O)CCc2nc3sc4c(c3c(=O)[nH]2)CCCC4)cc1,.,-5,-6,8,.,.
NC(=O)c1c(NC(=O)C2c3ccccc3Oc3ccccc32)sc2c1CCCCC2,-1,1,-14,-22,68*,-52
O=C(O)C1CC(O)CN1c1nc(Cl)ccc1[N+](=O)[O-] (stereo unspecified),-1,37*,25,30,29,-18
O=C1S/C(=C/c2ccc(N3CCOCC3)o2)C(=O)N1Cc1ccc(F)cc1,0,-72,-114,-117,35,12
O=C(CN1CCN(S(=O)(=O)c2ccccc2F)CC1)NCC1(N2CCOCC2)CCCCC1,.,-7,-6,-4,.,.
COc1cccc(/C=N/Nc2ncnc3c2[nH]c2ccc(C)cc23)c1OC,.,2,-5,5,100*,35
O=C(Nc1nccs1)c1cccc(N2C(=O)c3cccc4c([N+](=O)[O-])ccc(c34)C2=O)c1,0,43*,69*,47*,93*,101*
O=c1/c(=C/c2ccc(O)c([N+](=O)[O-])c2)sc2nc3ccccc3n12,-2,.,.,.,80*,28
CC(C)(C)c1nc2ccccc2c2nnc(SCC(=O)Nc3nc4ccccc4s3)n12,2,-1,8,-3,26,71*
CC(=O)c1cc(-c2ccccc2)n(CC(=O)N2CCC(C)CC2)c1C,-1,10,-3,11,-2,-32
O=[N+]([O-])c1ccccc1CN1CCN(Cc2ccccn2)CC1,0,5,4,4,34,59*
C[C@@H](O)C1NC(=O)[C@H](CCCCN)NC(=O)c2cc([N+](=O)[O-])cc(I)c2NCCC[C@@H](C(N)=O)NC1=O (stereo partly specified),4,-6,2,-6,6,2
CCOC(=O)C1CCN(c2ccc([N+](=O)[O-])cc2S(=O)(=O)N2CCOCC2)CC1,.,4,0,4,.,.
C/C(=N\NC(=O)c1cc(-c2cccc([N+](=O)[O-])c2)n[nH]1)c1ccccc1O,0,-7,13,18,58*,73*
Cc1ccc(Cn2c(=N)c(C(=O)NCc3ccco3)cc3c(=O)n4ccccc4nc32)cc1,-1,15,-1,22,80*,3
CCN(CC)S(=O)(=O)c1ccc(NC(=O)Nc2cccc(C(F)(F)F)c2)cc1,0,-1,6,-6,3,101*
Cc1cc(/C=C2/C(=O)NN(c3ccccc3)C2=O)c(C)n1-c1cccc(O)c1,-7,11,7,8,87*,-20
CCN1CCN(Cc2ccc(NC(=O)c3ccc(C)c(NC(=O)c4ccc5n[nH]nc5c4)c3)cc2C(F)(F)F)CC1,.,5,-6,-3,10,-46
CCc1ccc2nc(N=C(N)N)nc(C)c2c1,3,-1,9,-2,9,-3
Cc1ccc(C)c(NS(=O)(=O)c2ccc(OCC(=O)N3CCCC3)cc2)c1,-4,-2,-1,2,9,-28
CCOC(=O)CSc1nc(N)c(C#N)c(-c2ccc(OCC)cc2)c1C#N,-1,-3,-3,-2,-113,-24
O=C1c2sc3nc4n(c(=O)c3c2CCC1Br)CCCCC4 (stereo unspecified),-1,30*,1,36,.,-20
Cc1cc2nc(/C(C#N)=C/c3ccncc3)[nH]c2cc1C,32,-14,-3,-24,14,-19
O=C1NC(=Nc2ccccc2)S/C1=C\C=C\c1ccco1,-6,1,-11,-16,112*,42
C=CCn1c(=O)/c(=C2/SC(C)=C(C)N2CC)s/c1=C1/C(=O)N(CC)C(=S)N1c1ccccc1,-4,-2,0,-5,29,59*
O=C(NCCCO)c1ccc2nc(-c3ccco3)c(-c3ccco3)nc2c1,18,.,.,.,91*,-19

# Compound activity from PubChem BioAssay.
